Screens from PubChem BioAssay.
The list is not random: actives were taken first. Their share in the collection is about 0.5%.
CBFb-RUNX1 inh: qHTS Assay for Compounds Blocking the Interaction Between CBF-beta and RUNX1 for the Treatment of Acute Myeloid Leukemia | AlphaScreen CBFb-His/RUNX1-biotin binding, biochemical | 230,000 tested, under 10 active | Potency, µM (titrated, usually from 59.8 µM), for inactives: at the highest dose activity, negative = inhibition, actives largely listed as inhibitors | Runt-related transcription factor 1 (Homo sapiens) + Core-binding factor subunit beta … | AID 1477, 2009; further: % of control where 0% means no effect
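Proteins preincubated together for 20 min at RT before compound addition; 15 min later, nickel and streptavidin beads were added and left 90 min prior to AlphaScreen measurement.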
ERK EGF block: qHTS Assay for Inhibitors of the ERK Signaling Pathway using a Homogeneous Screening Assay; Stimulation with EGF; 130,000 compounds, 0.41% hits; HEK293-V1b, EGF-stimulated phospho-ERK AlphaScreen; Potency, µM (series often up to 11.5 µM), for the others: top-dose activity change, negative = inhibition, actives largely listed as inhibitors;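 further: potency means the concentration at half of the fitted maximal effect; plate controls were stimulated vehicle wells for no effect and unstimulated vehicle basal for full effect; nearly all actives have a fitted effect of over 55% in size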
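After overnight plating in 1% FBS, HEK293-V1b cells received test compound for half an hour, then a 5 min pulse of EGF (25 nM); ERK phosphorylation in lysates was read by bead-based AlphaScreen.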
RGS12 GoLoco inh-1: qHTS Assay for Inhibitors of RGS12 GoLoco Motif Activity (Red Fluorophore). Guanine nucleotide-binding protein G(i) subunit alpha-1 (Homo sapiens), P63096. Gai1:RGS12 GoLoco peptide FP, rhodamine, 10 min. Potency, µM (highest dose often 61.6 µM), without a hit: at the highest dose activity, negative = inhibition, usual class: inhibitors. 230,000 compounds, 0.44% hits; active means well fitted inhibition curve with a large enough effect, not every such curve was filed as active; inactive means no such curve, though single readings can be large or run the other way; further: potency means the concentration at half of the fitted maximal effect; on the % scale 0 is the no-effect control and ±100 the full control effect; nearly all actives have a fitted effect of over 30% in size
Target sequence (P63096 whole entry, looked up): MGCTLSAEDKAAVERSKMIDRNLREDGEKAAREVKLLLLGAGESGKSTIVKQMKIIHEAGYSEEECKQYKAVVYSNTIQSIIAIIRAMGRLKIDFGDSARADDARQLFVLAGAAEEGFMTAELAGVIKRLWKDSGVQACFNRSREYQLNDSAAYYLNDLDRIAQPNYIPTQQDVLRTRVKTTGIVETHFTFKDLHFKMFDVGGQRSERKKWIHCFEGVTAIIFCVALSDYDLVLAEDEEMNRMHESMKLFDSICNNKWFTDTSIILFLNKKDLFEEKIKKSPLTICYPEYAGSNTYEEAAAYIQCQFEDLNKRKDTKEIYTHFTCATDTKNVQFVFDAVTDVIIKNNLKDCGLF
RGS12 GoLoco inh-2: Confirmation qHTS Assay for Inhibitors of RGS12 GoLoco Motif Activity (Red Fluorophore). shares compounds with RGS12 GoLoco inh-1. Gai1/rhodamine-RGS12 GoLoco peptide fluorescence polarization. Potency, µM (series often up to 57.1 µM), for the others: at the highest dose activity, negative = inhibition, actives largely listed as inhibitors. 110 compounds, 50% hits
ERK pERK EGF: Confirmation Concentration-Response Assay for Inhibitors of the ERK Signaling Pathway using a Homogeneous Screening Assay; Stimulation with EGF. shares compounds with ERK EGF block. HEK293 EGF-stimulated ERK phosphorylation, AlphaScreen. Potency, µM (top dose mostly 57.5 µM), for inactives: at the top dose activity change, negative = inhibition, hits mostly inhibitors. 60 compounds, 60% hits. AID 1725, 2009
cRaf kinase inh: Assay for Inhibitors of the ERK Signaling Pathway using a Homogeneous Screening Assay: c-Raf Inhibition; shares compounds with ERK EGF block; AID 1728, 2009; 70 tested, under 10 active; activity change, negative = inhibition, % at 76.9 µM; c-Raf kinase inhibition, homogeneous biochemical assay
MEK inh: Assay for Inhibitors of the ERK Signaling Pathway using a Homogeneous Screening Assay: MEK Inhibition; AID 1732, 2009; 70 tested, under 10 active; shares compounds with ERK EGF block; homogeneous MEK kinase activity assay, ERK pathway; Potency, µM (highest dose often 76.9 µM), for inactives: top-dose activity change, negative = inhibition, usual class: inhibitors
Target sequence (Q02750 whole entry, looked up): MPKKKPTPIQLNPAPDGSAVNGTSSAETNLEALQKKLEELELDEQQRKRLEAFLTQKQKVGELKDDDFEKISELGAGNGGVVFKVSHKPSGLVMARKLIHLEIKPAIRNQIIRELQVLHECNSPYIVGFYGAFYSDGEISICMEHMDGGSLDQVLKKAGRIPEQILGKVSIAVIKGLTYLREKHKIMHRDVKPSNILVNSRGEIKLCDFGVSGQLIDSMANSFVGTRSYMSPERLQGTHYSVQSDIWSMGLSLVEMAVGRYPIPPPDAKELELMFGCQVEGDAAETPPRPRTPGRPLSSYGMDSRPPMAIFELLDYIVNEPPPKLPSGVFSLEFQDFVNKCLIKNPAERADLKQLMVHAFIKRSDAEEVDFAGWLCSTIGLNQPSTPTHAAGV
An asterisk follows results filed as active; ? = inconclusive; . = not tested or not shown; ! = not confirmed by another sample; [ ] = remark or other dose. Unless noted, the call rests on the fitted dose curve; in most records, active means well fitted curve in the direction sought with a large enough effect; inconclusive means small, poorly fitted or top-dose-only effect, or another doubt; inactive means no such curve, though single readings can be large; an effect the other way counts as inactive or inconclusive.

SMILES	CBFb-RUNX1 inh	ERK EGF block	RGS12 GoLoco inh-1	others
COc1ccc(Br)cc1C1C2C=CCCC2(C)C(=O)N1Cc1ccccc1 (stereo unspecified)	8.7%	.	.
CC1OCC23CC[C@@]4(C)CCC(C)(C)C[C@H]4[C@]2(C)CCC12C3CC[C@@]1(C)C2C(=O)CC(=O)[C@@H]1C (stereo partly specified)	-3.9%	-14.1%	0.7%
c1ccc(Nc2ncnc3sc4c(c23)CCC4)cc1	18.4%	.	10.2%	ERK pERK EGF=10µM*;cRaf kinase inh=-31.6;MEK inh=17.7%
CCOC(=O)CN1C(=O)N[C@@H](c2cccc(C(F)(F)F)c2)[C@H](C(=O)OC)[C@H]1C	2.8%[13.1 µM]	.	6.2%[14.2 µM]
CN(C)S(=O)(=O)N1C(=O)c2ccccc2C1=O	5.3%	-3.0%[57.5 µM]	11.8%
CN(C)CCN(Cc1ccc(Cl)cc1)c1ccccn1	2.2%	-1.9%[25.7 µM]	-4.5%
CCOC(=O)c1ccc(NC(=O)Cn2ncc(Cl)c(Cl)c2=O)cc1	-20.7%	4.5%	7.0%
CCCN1C(=O)/C(=C2/C=Cc3ccccc3N2CC)SC1=S	.	5.62µM*	3.1%	ERK pERK EGF=10µM*;cRaf kinase inh=-8.3;MEK inh=-2.1%
COC(=O)C1=COC(O[C@H]2OC(CO)[C@H](O)C(O)C2O)[C@H]2C1C(=O)C[C@@H]2C (stereo partly specified)	2.6%	-7.2%	4.3%
O=C(O)c1ccc(-c2ccc3cc(C45CC6CC(CC(C6)C4)C5)c(O)cc3c2)cc1	-21.2%	.	.
CC(=O)OC[C@@H]1O[C@@H](O/N=C2/C[C@@H](O)[C@@H](O)[C@@H]3[C@@H]4C(=O)N(C5CCCCC5)C(=O)[C@H]4CC[C@H]23)[C@H](OC(C)=O)[C@H](OC(C)=O)[C@@H]1OC(C)=O	7.7%[13.1 µM]	.	.
CCOC(=O)N/N=C1/C[C@@H](O)[C@@H](O)[C@@H]2[C@@H]3C(=O)N(Cc4ccccc4)C(=O)[C@H]3CC[C@H]12	0.7%[13.1 µM]	.	.
Cc1c(C(=O)NN2CCCCC2)nn(-c2ccc(Cl)cc2Cl)c1-c1ccc(Cl)cc1	.	.	0.5%
Cc1ccccc1-c1cncnc1NCc1cccnc1	.	.	0.0%
COc1cccc(/C=N/Nc2cc(-n3nc(C)cc3-c3ccccc3)ncn2)c1O	9.7%	8.91µM*	8.9%	ERK pERK EGF=11.2µM*;cRaf kinase inh=?;MEK inh=-7.2%
CN(Cc1ccccc1)c1ccc(C(CC(N)=O)NC(=O)Cc2ccc(Br)cc2)cc1[N+](=O)[O-] (stereo unspecified)	-5.4%	31.6µM*	-3.7%
N#CC(=C(\N)Sc1ccccc1N)/C(C#N)=C(/N)Sc1ccccc1N	?	1.41µM*	-10.6%	cRaf kinase inh=-14.1
Cc1cc(C)c2c(=O)n(CC(=O)Nc3cccc(Cl)c3C)sc2n1	3.3%	8.6%[57.5 µM]	3.98µM*	RGS12 GoLoco inh-2=14.1µM*
COc1ccc(OC)c(CCNC(=O)Cn2sc3nc(C)cc(C)c3c2=O)c1	?	.	11.2µM*	RGS12 GoLoco inh-2=3.98µM*
CCC(=O)Nc1ccc(-c2nnc(SCC(=O)NCC3CCCO3)n2C)cc1 (stereo unspecified)	-5.3%	-2.5%	-5.8%	RGS12 GoLoco inh-2=12.4%
O=C1c2cccc3c(O)ccc(c23)C(=O)N1Cc1ccco1	11.5%	-5.3%[57.5 µM]	11.2µM*	RGS12 GoLoco inh-2=10µM*
C=CCc1cc(/C=N\NC(=O)CSc2nnc(CCCc3ccc(OC)c(C)c3)o2)cc(OC)c1O	0.8%	.	14.1µM*	RGS12 GoLoco inh-2=?
c1ccc(-c2ccc(N3CCCC4(CCNCC4)C3)cc2)cc1	.	?	8.0%
CCCCn1c(=O)[nH]c2nc3cc(NC(C)=O)ccc3nc2c1=O	17.8%	0.5%[57.5 µM]	10.4%	RGS12 GoLoco inh-2=76.8%
COc1cc(/C=C2/C(=O)NN(c3cccc(C)c3)C2=O)cc([N+](=O)[O-])c1O	-12.9%	-4.1%	14.0%
SMILES	CBFb-RUNX1 inh	ERK EGF block	RGS12 GoLoco inh-1	others
Cc1ccc(NNc2c(C)nc3ccccc3nc2=O)cc1	-4.6%	.	2.3%	ERK pERK EGF=8.91µM*;cRaf kinase inh=-5.8;MEK inh=24.5%
O=C1C(Nc2ccccc2)=C(N2CCCCC2)C(=O)c2ccccc21	-6.4%	.	-5.6%
COC(=O)[C@@H]1OC(c2ccccc2)O[C@H]1C(=O)OC	13.6%	.	.
Fc1ccc(Nc2ncnc3sc4c(c23)CCC4)cc1F	7.5%	2.51µM*	5.2%	ERK pERK EGF=8.91µM*;cRaf kinase inh=?;MEK inh=?
CCn1ccc2cc(OC)ccc2c1=S	2.3%	.	9.4%
C[C@@H]1NCC[C@H](CC(=O)O)[C@H]1CC(=O)O	.	.	3.7%[14.2 µM]
CCNc1ncc2nc(-c3ccc(Cl)cc3)c(=O)n(Cc3cccs3)c2n1	.	.	12.9%
COc1ccc(N=C2C(=Nc3ccc(OC)cc3)N(c3ccc(OC)cc3)C(=S)N2C(=O)c2ccc(OC)cc2)cc1	-5.5%	?	10.8%	ERK pERK EGF=5.62µM*;cRaf kinase inh=-6.7;MEK inh=-18.5%
C=CCN1C(=O)/C(=C/C=C2/N(CC)c3ccc(S(=O)(=O)N(C)C)cc3N2CC)SC1=S	-19.8%	?	-194.4%	ERK pERK EGF=?;cRaf kinase inh=-2.2;MEK inh=5.1%
Cc1cc(O)c2c(c1O)C(=O)c1c(O)cc(C)c(O)c1C2=O	-17.5%	9.0%	1.6%
O=C(O)c1ccc(S(=O)(=O)N[C@H](Cc2c[nH]c3ccccc23)C(=O)O)cc1	-2.4%	.	.
CCOC(=O)CCN1C(=O)[C@@H]2[C@H]3C(=CC[C@H]2C1=O)C(=O)[C@H]1O[C@H]1[C@H]3O	-3.8%[13.1 µM]	.	.
Cc1sc2ncnc(NCc3ccccc3)c2c1C	7.9%	.	9.2%
O=C(CSc1nnc(-c2ccccc2)n1-c1ccccc1)NCc1ccco1	2.9%	.	-7.5%	RGS12 GoLoco inh-2=7.4%
O=C(Nc1nc(-c2ccccc2)cs1)c1ccc(N2CCOCC2)c([N+](=O)[O-])c1	?	3.98µM*	13.2%	ERK pERK EGF=10µM*;cRaf kinase inh=?;MEK inh=2.5%
COc1ccc(N=C2C(=Nc3ccc(OC)cc3)N(c3ccc(N(C)C)cc3)C(=S)N2c2ccc(OC)cc2)cc1	-3.7%	.	9.9%	ERK pERK EGF=-8.6%;cRaf kinase inh=-10.1;MEK inh=-9.3%
CC#CCN1c2ccccc2[C@]23C[C@@H](C(=O)OC)N(S(=O)(=O)c4ccc(OC)cc4)C2=NC(C(=O)OC)=C(C(=O)OC)[C@H]13	-4.8%[13.1 µM]	.	2.4%[14.2 µM]
C/C(CC/C(C)=N/O)=N/O	.	.	3.7%[14.2 µM]
COc1ccc2oc(=O)c(C(=O)C[n+]3cccc(C)c3)cc2c1	1.3%	-6.1%	10µM*
